# Whole data set: some 25,000 sequences, median “ln(normalized median fluorescence intensity)” near 6.7, cut for the highest 2% near 10. The entries come from a sample that favours the highest values as a whole.
# System: PfHDP1 homeodomain (GST-tagged)
# Assay: gcPBM binding intensity (ln(normalized median fluorescence intensity)); higher = stronger DNA binding
# Outline: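 The binding buffer was 1× PBS containing 1% milk, 0.2 mg/ml BSA, 0.5% salmon testes DNA and 0.03% Triton X-100. In it, GST-tagged P. falciparum DNA-binding domains expressed in E. coli were applied for 1 h to an Agilent 4 × 180k array of primer-extended double-stranded 36-bp intergenic genomic probes plus negative controls. Binding intensity, read with Alexa488 anti-GST antibody and a 488 nm scan, is the highest Masliner-normalised natural-log median intensity across replicate spots of either probe orientation.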
row,Sequence,gcPBM binding intensity (ln)
1,AATATAAATAATTATACACACTTAATATATATATAC [CACACA_site5533],6.53
2,TTTATGACTTGAAAAAGTACACATATATTTATGCAA [XGTACX_site5451],6.31
3,AGCTAAAATATTTTTGCACACGATTTTTTTTTTTTT [CACACA_site1140],9.82
4,CCTTATACGATATTATGTACGCATATGTGCATTTTT [XGTACX_site1570],10.9
5,ATATATATATGTAATAGTACATATGATAGTTTGTCA [XGTACX_site1545],8.51
6,AATATTCAATATAAAGTGCATTATTGTGGACCTAAT,8.94
7,TATTTTTAACAGTGCACACATAACTTAATTATATGT [CACACA_site2194],9.55
8,AATGTATTCTCTCATGCACACTTTCTTTAAGGGACC [CACACA_site5245],8.87
9,TAATAAAAAAAGTGCACACACATAATATATATATAT [CACACA_site3340],9.23
10,TATATATATATATATATATATATGTATGTGCATTTA [TGCATGCA_negctrl_site53],11.2
11,CATTAACAAATAAATGCACACATATATATAAATAAT [CACACA_site7892],9.2
12,TACACATAATATAATGCATGTGTGATGTATGTTTAA [TGCATGCA_site697],6.56
13,AAAAAAAAAAGACACACACACAAAAAAAGATATATA [CACACA_site6645],6.58
14,ATTTCTCTATCGTAATGTACATAAAAAAGAAAAACA [XGTACX_site6374],6.63
15,ATAAATTTATATACTTGTACATATATATATTACATA [XGTACX_site6697],6.7
16,TTTATCTAAATATGTGTGCACTCGTTAATTTTTTTT,10.8
17,CATATGTATATGACTACACACAAGGGTGTACCTATA [CACACA_site6670],6.34
18,ATTTGATAGACACATGCACACATGCAATACTTTATT [CACACA_site5633],9.05
19,TGTGTTCATATATGCACACGCATATATATTATTGTT [CACACA_site3822],9.67
20,ATATATATATATAATGCACACATTATGAATTATGTA [CACACA_site3384],10.8
21,AATCTAATTAAAATCACACATATATTCGTCGTAATA [CACACA_site5855],6.05
22,AAAAAAAAAAAACACACACACACATACACATACATA [CACACA_site2858],6.83
23,ATATATATATATATATGTACATATTTATATTGTAAA [XGTACX_site8878],9.35
24,CACTTTAATTTATGCACACATATGGAACAACAGCCA [CACACA_site994],10.6
25,TTATTATTCATATATTCACACATTAAAATTTTTCAA [CACACA_site4243],6.62

row,Sequence,gcPBM binding intensity (ln)
1,AAAATATTCACGTGTACATATATATATATATATTAT [TGCATGCA_negctrl_site192],6.96
2,TTCCTCTTAATATGTGCACACTAAATTATAACCTAA [CACACA_site5751],11.3
3,TAAAGATATAAATGCACACGTATTAAAAAAAAAATA [CACACA_site952],9.54
4,TTCTTTTTTCGACACACACACACAAGAAGATATATA [CACACA_site7456],7.11
5,GTCGAGGATATATAAAGTACATATATATATATGATA [XGTACX_site1128],6.41
6,ATGATATATTTAATAGTGCACTAATTAAAATTATTA [GTGCAC_site9418],10.8
7,TTATATTTTTTAATTACACACAATTTTTATAAATAT [CACACA_site4148],6.66
8,ATAATAATAATAAAAAGTACATTTAATTATATAGAA [XGTACX_site7742],6.51
9,AATTTAATATAATGCACACATAAAAAAAAAAAATTC [CACACA_site1504],10.6
10,TATATATATAATATTGCACACAAAATTAAAAGTAAA [CACACA_site7889],9.61
11,ACAAATAAATAAATATGTACTTAATTATATAATTGA [XGTACX_site5626],6.16
12,ATATTACACATATATGCACACATTGTAGTTATTTAT [CACACA_site8843],8.92
13,AATACAAAAAAAGGTACACACATAATATATTTATTA [CACACA_site2628],6.46
14,ATAAAAAAATTAAATACATGCACATATACACATACA [TGCATGCA_site129],8.6
15,TTTTTTTTTTTTTTTTGTACATATTTTTAAACTATA [XGTACX_site2897],6.24
16,AAAAATATTAAAAGGCGTACAATACCTGTATGCAAC [XGTACX_site6069],6.12
17,TGATTCTAACTTATGGTGCAACATTATGGACACCGT,10.5
18,ATGTCTAATTTTGATGCACACTTTTGTGCAATTAAA [CACACA_site5589],11
19,ATATTTTACAAATGCACACATAATTTTTTTTTTTTT [CACACA_site2763],10.5
20,ATTATATATATTTATGCACACAAAATATATTATATA [CACACA_site9244],10.1
21,AATAAATAAAAAATTACACACATATTTATAAATATA [CACACA_site7584],6.4
22,TATGTGTGCAAAAACTGTACACATTAAAGGTATATA [XGTACX_site7627],10.3
23,ATTTTATTTAAATACACACACATATATATATTATAT [CACACA_site4607],7.14
24,AGTAGTCTGGAGAAAAGTACACAGTATCTGGTAACA [XGTACX_site2034],6

# From the supplement of paper PMC11417369
